Experimental data published in PubChem BioAssay AID2014 (Sanford-Burnham Center for Chemical Genomics, 2009).
Among all 290,000 compounds or so, about 3,000 (1%) were called active. No rule for the calls is given here. Many of the other results were omitted from the sample, so actives are more common in it than they were.

Biological target: Polyadenylate-binding protein 1 (Homo sapiens) (UniProt P11940)
Experiment: PABP poly(A) RNA binding inhibitors, primary screen, biochemical, fluorescence polarization, uHTS (AID 2014);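 also: calls also rest on retests at 20 µM and on dose response follow-up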
Conditions: stronger effect = higher value

Chain of Polyadenylate-binding protein 1 (Homo sapiens) (P11940 whole entry, looked up): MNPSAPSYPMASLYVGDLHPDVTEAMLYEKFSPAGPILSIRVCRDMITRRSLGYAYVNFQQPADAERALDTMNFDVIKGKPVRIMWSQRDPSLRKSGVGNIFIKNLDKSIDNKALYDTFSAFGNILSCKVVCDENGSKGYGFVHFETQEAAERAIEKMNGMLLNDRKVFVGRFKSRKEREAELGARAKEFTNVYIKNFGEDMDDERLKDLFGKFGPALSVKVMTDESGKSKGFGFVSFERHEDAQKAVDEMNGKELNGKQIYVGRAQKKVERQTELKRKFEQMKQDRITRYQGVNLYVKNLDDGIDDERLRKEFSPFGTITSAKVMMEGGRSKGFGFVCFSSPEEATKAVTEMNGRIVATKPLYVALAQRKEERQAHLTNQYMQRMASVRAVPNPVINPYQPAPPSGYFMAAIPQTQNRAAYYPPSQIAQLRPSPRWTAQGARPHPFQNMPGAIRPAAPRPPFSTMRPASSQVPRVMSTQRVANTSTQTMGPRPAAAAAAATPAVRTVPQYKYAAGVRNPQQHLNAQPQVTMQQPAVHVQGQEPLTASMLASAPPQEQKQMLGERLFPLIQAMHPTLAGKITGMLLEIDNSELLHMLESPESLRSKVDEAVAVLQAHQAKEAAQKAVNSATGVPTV

COc1ccc(C(=O)CSc2nnc(COc3ccccc3)n2Cc2ccco2)cc1
inhibition (at 35 µM): -8.1% (inactive)

COC(=O)CCCC1=CC2=CC(=O)C(C)(OC(=O)c3cccs3)C(=O)C2=CN1CC(C)C (stereo not given)
inhibition (at 35 µM): 36.8% (active) | inhibition (confirmation repeats, at 20 µM): 67.3%

O=C1NN(c2ccccc2)C(=O)/C1=C/c1ccc(-c2cccc(C(=O)O)c2)o1
inhibition (at 35 µM): 36.5% (inactive)

COc1cccc(C2Nc3cccc4cccc(c34)N2)c1
inhibition (at 35 µM): 25.6% (active) | inhibition (confirmation repeats, at 20 µM): 72.2%

CC(=O)Nc1ccc(/C=N/Nc2ccc(C(=O)c3c(C)cc4ccccn34)cc2[N+](=O)[O-])cc1
inhibition (at 35 µM): 9% (inactive)

COc1cc(NC(=O)C2=C(C)OCCS2)c(Cl)cc1C(=O)NCCN1CCN(C)CC1
inhibition (at 35 µM): -8% (inactive)

O=C1OCC2=C1C(c1ccccc1)CC(=O)N2c1cccc(F)c1 (stereo not given)
inhibition (at 35 µM): 68% (active) | inhibition (confirmation repeats, at 20 µM): 65.5%

COc1cc(CCC(=O)N2CCN(c3ccccc3Cl)CC2)cc(OC)c1OC
inhibition (at 35 µM): 9.6% (inactive)

COc1cccc(Nc2ncccc2C(=O)O)c1
inhibition (at 35 µM): 11.9% (inactive)

O=C(O)CCCN1C(=O)c2ccccc2Sc2ncccc21
inhibition (at 35 µM): 16.4% (inactive)

CCN(CC)c1ccc(/C=N/Nc2nc(C)cc(C)n2)c(O)c1
inhibition (at 35 µM): 16.6% (active) | inhibition (confirmation repeats, at 20 µM): 67.4%

Cc1cc(=O)n2[nH]c(-c3cccc(Cl)c3)cc2n1
inhibition (at 35 µM): 1.6% (inactive)

N#CC1=C(N)C(C#N)(C#N)[C@H](c2ccsc2)[C@H]2COCC=C12
inhibition (at 35 µM): 111% (inactive) | inhibition (confirmation repeats, at 20 µM): 0%

Cc1cc(C)c2nc(NC(=O)C3CCCO3)sc2c1 (stereo not given)
inhibition (at 35 µM): -13.4% (inactive)

O=C(CNC(=O)c1ccccc1F)c1ccc(Br)cc1
inhibition (at 35 µM): 0.1% (inactive)

CC(C(=O)NCCc1ccc(S(N)(=O)=O)cc1)N1C(=O)CC(C)(C)Sc2ccccc21 (stereo not given)
inhibition (at 35 µM): -1.3% (inactive)

Cc1cccc(NC(=O)Cc2ccc(Br)cc2)n1
inhibition (at 35 µM): -9.8% (inactive)

COc1cccc(/C=C2\Sc3ccc(C(=O)NCC4CCCO4)cc3N(C)C2=O)c1 (stereo not given)
inhibition (at 35 µM): 8.6% (inactive)

COc1ccccc1CNS(=O)(=O)CC12CCC(CC1=O)C2(C)C (stereo not given)
inhibition (at 35 µM): 3.9% (inactive)

CC(=O)c1ccccc1OCc1ccc(C(=O)c2ccccc2)cc1
inhibition (at 35 µM): 0.6% (inactive)

O=C(NCc1ccccc1)C1CCN(C(=O)Cc2ccccc2)CC1
inhibition (at 35 µM): 0% (inactive)

COc1ccc(NC(=O)c2cc([N+](=O)[O-])ccc2NC(=O)CNC2CCCCC2C)c(OC)c1 (stereo not given)
inhibition (at 35 µM): 9.1% (inactive)

COC(=O)C1(C)NC(c2ccc(F)cc2)C2C(=O)N(c3ccccc3)C(=O)C21 (stereo not given)
inhibition (at 35 µM): 10.8% (inactive)

O=c1nc2s/c(=C\c3ccco3)c(=O)n2nc1Cc1ccccc1
inhibition (at 35 µM): 75.7% (active)

O=C(NNS(=O)(=O)c1ccccc1)c1cnn(-c2ccc(Cl)cc2)c1C(F)(F)F
inhibition (at 35 µM): 11.5% (active) | inhibition (confirmation repeats, at 20 µM): 102%

O=C(/C=C/c1ccc(Cl)cc1Cl)c1cccnc1
inhibition (at 35 µM): -1% (inactive)

Cc1cc(OC(=O)c2c(Cl)cccc2Cl)nc(C)n1
inhibition (at 35 µM): 8.5% (inactive)

CNC(=O)CN1C(=O)NC(c2ccccc2)(c2ccccc2)C1=O
inhibition (at 35 µM): -6.2% (inactive)

O=C(NCCCc1ccccc1)c1cc(COc2c(F)cccc2F)on1
inhibition (at 35 µM): -3.7% (inactive)

COC(=O)CCCC1=CC2=C(c3ccccc3)C(=O)C(C)(OC(=O)C3CCCC3)C(=O)C2=CN1c1ccc(OC)cc1 (stereo not given)
inhibition (at 35 µM): 12.6% (inactive)

COC(=O)c1cccc(N(C(=O)CNC(=O)c2cccs2)C(C(=O)NCC2CCCO2)c2ccc(OC)c(OC)c2)c1 (stereo not given)
inhibition (at 35 µM): 1% (inactive)

Cc1nc(SCC(=O)NC2CCCC2)[nH]c(=O)c1C
inhibition (at 35 µM): 3.8% (inactive)

Cc1cc(C)cc(OCC(=O)NNC(=O)CCN2C(=O)c3ccccc3C2=O)c1
inhibition (at 35 µM): 116% (active) | inhibition (confirmation repeats, at 20 µM): 74.1%

COc1ccc2oc(=O)cc(CN3CCOCC3)c2c1
inhibition (at 35 µM): 10.8% (inactive)

CC(/C=N/NC(=O)c1cc(-c2ccc3ccccc3c2)n[nH]1)=C\c1ccco1
inhibition (at 35 µM): 9.9% (inactive) | inhibition (confirmation repeats, at 20 µM): 8.9%

COc1ccc(C(CNCC(=O)Nc2ccccc2F)N(C)C)cc1 (stereo not given)
inhibition (at 35 µM): -7.5% (inactive)

CCN(CC(=O)NCc1cccs1)C(=O)c1ccccc1F
inhibition (at 35 µM): -8.7% (inactive)

CC(NC(=O)c1cc(=O)[nH]c2ccccc12)c1ccc(F)cc1F (stereo not given)
inhibition (at 35 µM): 12.3% (inactive)

Cc1ccc(N=C2NC(=O)/C(=C/C=C/c3ccco3)S2)cc1C
inhibition (at 35 µM): -2.9% (active) | inhibition (confirmation repeats, at 20 µM): 92%

Cc1ccc(-n2ncc3c2CC(C)(C)CC3NC(=O)CCc2cnn(C)c2)cc1 (stereo not given)
inhibition (at 35 µM): 54.6% (inactive) | inhibition (confirmation repeats, at 20 µM): 27.1%

Cc1cc([N+](=O)[O-])ccc1NC(=O)C1CCCO1 (stereo not given)
inhibition (at 35 µM): -5.5% (inactive)

O=S(=O)(c1ccc(F)cc1)N1CC=C(c2ccccc2)CC1
inhibition (at 35 µM): 4.6% (inactive)

CC(C)(C)C1C/C(=C/c2ccco2)C(=O)/C(=C/c2ccco2)C1 (stereo not given)
inhibition (at 35 µM): -1.8% (active) | inhibition (confirmation repeats, at 20 µM): 53.3%

COc1ccc(C(CNC(=O)c2cc3c(s2)CCCC3)N2CCOCC2)cc1 (stereo not given)
inhibition (at 35 µM): 11.9% (inactive)

CCN(c1ccccc1)S(=O)(=O)c1cc2c(cc1C)n(C)c(=O)c(=O)n2C
inhibition (at 35 µM): -2% (inactive)

O=C(NC(=S)Nc1ncccn1)c1ccccc1Br
inhibition (at 35 µM): 2.7% (inactive)

Cc1cc(=O)oc(C)c1C(=O)Nc1cnc2ccccc2c1
inhibition (at 35 µM): 104% (active)

COc1ccc(-c2csc(Nc3ccc(O)cc3)n2)cc1
inhibition (at 35 µM): 6.1% (inactive)

Cc1ccc(Nc2nc(C)cc(C)c2C(N)=O)cc1
inhibition (at 35 µM): 3.4% (inactive)

COC(OC)c1ccnc(SCc2ccccc2Cl)n1
inhibition (at 35 µM): -6.4% (inactive)

Cc1ccc(-c2nc(-c3ccncc3)no2)c(C)c1
inhibition (at 35 µM): 9.6% (inactive)

Cc1ccc(-n2c(O)c(C=Nc3ccc(S(=O)(=O)Nc4ncccn4)cc3)c3ccccc3c2=O)cc1C
inhibition (at 35 µM): -8.1% (active) | inhibition (confirmation repeats, at 20 µM): 94.9%

Cc1cccc2c1cnn2C(=O)CCC(=O)NC1CCCCC1
inhibition (at 35 µM): -10.3% (inactive)

O=C(CN1CCCC1)N1CCN(c2ccccc2)CC1
inhibition (at 35 µM): 0.4% (inactive)

COC(=O)c1sccc1NC(=O)c1ccc(Cl)cc1
inhibition (at 35 µM): 4.7% (inactive)

COc1cc(C(=O)Nn2c(CC(C)C)nc3ccccc3c2=O)cc(OC)c1OC
inhibition (at 35 µM): 1.2% (inactive)

O=C(N/N=C/c1ccc(OCc2ccccc2)cc1)c1ccc(O)cc1
inhibition (at 35 µM): -15.7% (inactive)

Cc1cccnc1CC(C)NC(=O)c1cc(COc2cncc(Cl)c2)on1 (stereo not given)
inhibition (at 35 µM): -0.2% (inactive)
